# Most compounds without a hit are left out; they make up all but 6.8% or so of the library.
# C diff HTS: blocks growth of Clostridium difficile; Clostridium difficile clinical isolate growth, OD600, 24 h; hits give low values; growth activity, negative = inhibition, % at 16 µg/mL (by protocol); 86,000 compounds, 0.25% hits; AID 1259249;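 active means mean growth activity at or below -80% and every replicate also at or below -80%; inconclusive means mean at or below -80% but some replicate above -80%; inactive means mean growth activity above -80%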;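 further: 0% = DMSO wells and -100% = levofloxacin 16 µg/mL wells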
# Pf Dd2 inh: P. falciparum Dd2 growth inhibition; SYBR Green, 72 h; hits give low values; activity change, % at 10 µM; 94,000 compounds, 2.3% hits; in the data active means activity change below about -80%; inconclusive means no clear call, values can overlap the other calls
# T cruzi growth-1: inhibitors of T. cruzi proliferation; 77,000 compounds, 5.9% hits; T. cruzi beta-gal in NIH3T3, GalScreen luminescence, 90 h; AID 624255; inhibition, % at 8.34 µM;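 active means mean inhibition above about 93%, with at least 55% of replicates each passing it, limit read from the data, passing the limit was not always enough; inconclusive means only one of those two conditions holds; inactive means neither condition holds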
# T cruzi growth-2: blocks T. cruzi growth in NIH3T3 host cells; shares compounds with T cruzi growth-1; T. cruzi beta-gal in NIH3T3, GalScreen luminescence, 90 h; inhibition, % at 8.35 µM; 5,600 compounds, 72% hits;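 active means mean replicate inhibition above about 95% and at least 55% of replicates individually reaching it, limit read from the data; inconclusive means only one of the two criteria is met; inactive means neither criterion is met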
# T cruzi growth-3: inhibitors of T. cruzi proliferation; T. cruzi beta-gal in NIH3T3, GalScreen luminescence, 90 h; shares compounds with T cruzi growth-1; 5,600 compounds, 21% hits; inhibition, % at 2.09 µM; AID 651740;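 active means mean inhibition above about 95%, with at least 55% of replicates also reaching it, limit read from the data; inconclusive means meets just one of the two conditions; inactive means meets neither condition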;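 further: plate controls were neutral control median for no effect and positive control median for full effect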
# 3T3 cytotox: cytotoxicity in mouse NIH/3T3 fibroblasts. shares compounds with T cruzi growth-1. NIH/3T3 viability, CellTiter-Glo ATP luminescence, 90 h. cytotoxicity (signal decrease), % at 8.35 µM. 5,600 compounds, 14% hits;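 active means mean signal decrease across replicates above about 35% based on untreated-well scatter, with enough replicates individually passing, limit read from the data; inconclusive means no rule stated though some were filed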;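 further: 0% = median of neutral control wells and 100% = median of positive control wells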
# 3T3 cytotox 2: kills mouse NIH/3T3 fibroblasts; inhibition, % at 24.9 µM; NIH/3T3 viability, CellTiter-Glo ATP luminescence, 90 h; AID 651744; shares compounds with T cruzi growth-1; 5,600 compounds, 56% hits;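 active means mean loss of cell viability signal at or above a set limit, and enough replicates individually reaching it; inconclusive means meets only the mean limit or only the replicate share; inactive means meets neither condition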;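 further: 0% = median of neutral control wells and 100% = median of positive control wells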
# An asterisk follows results filed as active; ? = inconclusive; nt = no result given.
SMILES,C diff HTS,Pf Dd2 inh,T cruzi growth-1,T cruzi growth-2,T cruzi growth-3,3T3 cytotox,3T3 cytotox 2
COc1ccccc1-c1ccc([C@@H]2[C@@H](C#N)N(C(=O)NC3CCCCC3)[C@@H]2CO)cc1,4,-35,95,nt,nt,nt,nt
C[C@H](CO)N1C[C@H](C)[C@H](CN(C)C(=O)c2cc(Cl)cc(Cl)c2)OCc2ccccc2-c2ccccc2C1=O,-8,-63,nt,nt,nt,nt,nt
C[C@H]1CCCCO[C@H](CN(C)Cc2ccc3c(c2)OCO3)[C@@H](C)CN([C@@H](C)CO)C(=O)c2cc(NC(=O)Nc3ccc4c(c3)OCO4)ccc2O1,nt,-65,100*,99*,110*,32,106*
CN1c2ccc(-c3ccccc3)cc2[C@@H]2[C@@H](CCN2C(=O)c2ccc3c(c2)OCO3)[C@H]1CO,-11,6,106*,105*,108*,9,30*
COc1ccc(S(=O)(=O)N(C)C[C@H]2Oc3ccc(NC(=O)Cc4ccccc4)cc3CC(=O)N([C@@H](C)CO)C[C@H]2C)cc1,3,-8,nt,nt,nt,nt,nt
CC(C)C#Cc1ccc2c(c1)O[C@H](CN(C)Cc1ccccn1)[C@@H](C)CN([C@H](C)CO)S2(=O)=O,29,-72,?,102*,74,65*,54*
C[C@H](CO)N1C[C@H](C)[C@@H](CN(C)Cc2ccc(C(=O)O)cc2)Oc2c(NC(=O)c3nc4ccccc4s3)cccc2C1=O,0,9,42,nt,nt,nt,nt
CC(C)C#Cc1ccc2c(c1)O[C@H](CN(C)C(=O)c1cccc(F)c1)[C@H](C)CN([C@H](C)CO)S2(=O)=O,16,-53,111*,104*,52,22,39*
CCC(=O)NC[C@H]1[C@@H](c2ccc(-c3ccccc3)cc2)[C@@H](CO)N1C(=O)C1CC1,-5,13,18,nt,nt,nt,nt
C[C@H](CO)N1C[C@H](C)[C@H](CN(C)S(=O)(=O)c2ccc(F)cc2)OCCCC[C@H](C)Oc2ccc(N(C)C)cc2C1=O,-1,-40,?,96*,24,-12,-21
CC(C)C#Cc1ccc([C@H]2[C@H](CO)N3C(=O)CN(C(=O)NC4CCCC4)C[C@@H]23)cc1,-10,13,nt,nt,nt,nt,nt
COc1ccc2c3c(n(C)c2c1)[C@H](CO)N(C(C)=O)CC31CN(C(=O)C2CCOCC2)C1,2,28,nt,nt,nt,nt,nt
C[C@@H]1CCCCO[C@@H](CN(C)C(=O)Nc2ccc3c(c2)OCO3)[C@H](C)CN([C@H](C)CO)C(=O)c2cc(NC(=O)Nc3ccccc3)ccc2O1,-4,-46,95,nt,nt,nt,nt
C[C@@H]1CN([C@@H](C)CO)C(=O)c2cc(NC(=O)Nc3cccc4ccccc34)ccc2O[C@@H](C)CCCCO[C@H]1CN(C)Cc1ccc(C(F)(F)F)cc1,19,-52,?,109*,117*,29,11
C[C@H]1CN([C@@H](C)CO)S(=O)(=O)c2ccc(C#Cc3ccccc3)cc2O[C@H]1CN(C)CC1CC1,17,-83*,117*,103*,52,34,105*
Cc1ccc(S(=O)(=O)N(C)C[C@@H]2OCCCC[C@@H](C)Oc3ccc(NC(=O)NC4CCCCC4)cc3C(=O)N([C@H](C)CO)C[C@@H]2C)cc1,10,-77,65,nt,nt,nt,nt
Cc1noc(C)c1NC(=O)N(C)C[C@@H]1OCCCC[C@H](C)Oc2ccc(NS(=O)(=O)c3ccc(Cl)cc3)cc2C(=O)N([C@H](C)CO)C[C@@H]1C,-3,-54,-23,nt,nt,nt,nt
C[C@H](CO)N1C[C@H](C)[C@H](CN(C)Cc2ccncc2)OCCCC[C@H](C)Oc2ccc(NC(=O)Nc3cccc4ccccc34)cc2C1=O,26,37,89,nt,nt,nt,nt
Cc1noc(C)c1S(=O)(=O)Nc1ccc2c(c1)C(=O)N([C@H](C)CO)C[C@H](C)[C@H](CN(C)Cc1ccc(C(F)(F)F)cc1)OCCCC[C@@H](C)O2,nt,13,?,106*,-1,2,?
C[C@@H]1CN([C@H](C)CO)C(=O)c2cccc(NC(=O)c3ccncc3)c2O[C@@H]1CN(C)Cc1ccc(C(=O)Nc2ccccc2N)cc1,1,-47,90*,103*,77,4,33*
CCCNC(=O)[C@H]1[C@H](CO)[C@H]2Cn3c(cccc3=O)[C@@H]1N2S(=O)(=O)c1ccccc1F,1,nt,11,nt,nt,nt,nt
CC=Cc1ccc2n(c1=O)C[C@@H]1[C@@H](CO)[C@H](C(=O)N3CCc4ccccc4C3)[C@H]2N1Cc1ccccc1 (mixture of isomers),9,-7,85,nt,nt,nt,nt
O=C(C[C@H]1C=C[C@H](NC(=O)C2CCOCC2)[C@@H](CO)O1)Nc1ccccc1,3,11,nt,nt,nt,nt,nt
C[C@H]1CN([C@@H](C)CO)C(=O)Cc2cc(NC(=O)Nc3ccc(F)cc3)ccc2O[C@@H]1CN(C)C(=O)Nc1ccccc1,-1,-23,nt,nt,nt,nt,nt
COc1ccc2c3c([nH]c2c1)[C@@H](CO)N(C(=O)C1CCCCC1)CC31CN(C(=O)c2ccncc2)C1,0,-63,nt,nt,nt,nt,nt
SMILES,C diff HTS,Pf Dd2 inh,T cruzi growth-1,T cruzi growth-2,T cruzi growth-3,3T3 cytotox,3T3 cytotox 2
O=C(O)C[C@@H]1CC[C@@H](NC(=O)Nc2ccccc2)[C@H](CO)O1,nt,9,21,nt,nt,nt,nt
COc1ccccc1C#Cc1ccc([C@@H]2[C@@H](C#N)N(C(=O)C3CC3)[C@@H]2CO)cc1,-2,-3,80,nt,nt,nt,nt
O=C(C[C@@H]1CC[C@@H]2[C@H](COC[C@H](O)CN2S(=O)(=O)c2cccc(Cl)c2)O1)NCc1ccncn1,nt,2,0,nt,nt,nt,nt
CN1c2ccc(-c3cccc(C#N)c3)cc2[C@H]2[C@H](CCN2S(=O)(=O)c2cccc(F)c2)[C@H]1CO,3,-5,25,nt,nt,nt,nt
C[C@H](CO)N1C[C@H](C)[C@@H](CN(C)C(=O)Cc2ccccc2)OCCCC[C@H](C)Oc2ccc(N(C)C)cc2C1=O,-2,1,29,nt,nt,nt,nt
COc1ccc(NC(=O)N(C)C[C@@H]2OCCCC[C@H](C)Oc3ccc(NC(=O)c4ccccc4)cc3C(=O)N([C@H](C)CO)C[C@@H]2C)cc1,1,?,42,nt,nt,nt,nt
Cc1noc(C)c1NC(=O)Nc1ccc2c(c1)C(=O)N([C@H](C)CO)C[C@H](C)[C@@H](CN(C)S(=O)(=O)c1ccccc1)OCCCC[C@H](C)O2,-3,-19,-32,nt,nt,nt,nt
COc1ccc2c3c([nH]c2c1)[C@H](CO)N(Cc1ccncc1)CC31CN(C(=O)Cc2ccncc2)C1,4,-4,nt,nt,nt,nt,nt
C[C@H](CO)N1C[C@H](C)[C@@H](CN(C)Cc2ccc(Oc3ccccc3)cc2)Oc2ccc(NC(=O)Nc3ccc4c(c3)OCO4)cc2C1=O,16,-25,?,111*,-24,15,-2
C[C@@H]1CN([C@@H](C)CO)S(=O)(=O)c2ccc(-c3cccc(C#N)c3)cc2O[C@@H]1CN(C)C(=O)c1ccccc1,-1,-39,109*,104*,56,54*,72*
Cc1cc(C(=O)Nc2ccc3c(c2)C(=O)N(C)[C@H]2CC[C@@H](CC(=O)NCc4ccc(-c5ccccc5)cc4)O[C@@H]2CO3)no1,-6,nt,86,nt,nt,nt,nt
O=C(C[C@@H]1CC[C@@H]2[C@H](COC[C@@H](O)CN2S(=O)(=O)c2cccc(Cl)c2)O1)Nc1ccc(-c2ccccc2)cc1,21,-10,108*,98*,?,34,70*
O=C(O)C[C@@H]1CC[C@H](NC(=O)Nc2cc(F)ccc2F)[C@H](CO)O1,1,2,nt,nt,nt,nt,nt
